The text below walks through data of PubChem BioAssay AID1626 (SRMLSC, 2009).

In all, about 220,000 compounds went through this assay and about 2,000 (0.91%) were called active. Another 2% or so got no clear call; they are omitted. The list is a sample of the results. Results with a measured potency or affinity are listed apart. Unmarked numbers belong to inactive results. Cut-off read from the data, not from the text of the source: inconclusive = inhibition above about 80% without an active follow-up result; inactive = below that; test concentration not stated here.

The assay is described as follows: M. tuberculosis H37Rv growth inhibitors, H37Rv strain (AID 1626).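 Note: bacteria incubated seven days before Alamar blue readout; 0% = bacteria only wells and 100% = bacteria with antibiotic wells.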 The note with it: active compounds read high, concentration not given here.
For `CN(C)CCCNc1nc2sc3c(c2c(=O)n1CCc1ccccc1)CCCCC3`, the inhibition was 76.4%. As for `CN(C)CCCn1c(=O)n(Cc2ccco2)c(=O)c2c3c(sc21)CCCCC3`, the figure is -6.11%; as for `CCn1c(=O)n(CCc2ccccc2)c(=O)c2c3c(sc21)CCCC3`, 0.77%; as for `O=c1c2c3c(sc2nc(NCCO)n1CCc1ccccc1)CCCCC3`, 5.74%. As for `CC1=C(C(=O)Nc2ccccc2)C(c2ccccn2)n2nc(CCCO)nc2N1` (stereo not given), the figure is 2.92%; as for `Cn1c(Sc2ccc(C(F)(F)F)cc2[N+](=O)[O-])nnc1-c1ccccc1`, 0.5%. In the case of `CCc1ccc(CNCc2cccs2)cc1`, the inhibition was -12.3%. As for `CCc1nc(NCCc2ccccn2)c2nnn(Cc3ccccc3F)c2n1`, the figure is 7.39%; as for `CCN1CCN(CCCNC(=O)c2ccc(/C=C3/Sc4ccccc4N(Cc4ccccc4F)C3=O)cc2)CC1`, 1.17%; as for `CN1CCN(CCCNC(=O)c2ccc(/C=C3\Sc4ccccc4N(Cc4ccccc4F)C3=O)cc2)CC1`, 33.6%. As for `NC(N)=NS(=O)(=O)c1ccc(NC(=S)NC(=O)/C=C/c2cccs2)cc1`, the figure is 3.44%. As for `CCOC(=O)c1c(-c2ccncc2)csc1N`, the figure is 9.94%. As for `c1cc(-c2ccncc2)ccn1`, the inhibition was 2.83%. As for `O=C(NC(=S)Nc1ccccc1[N+](=O)[O-])c1ccccc1Cl`, the figure is -1.52%; as for `O=C(Nc1ccccc1)OCCCc1ccccc1`, 5.86%. The result for `COc1ccc(C2C=C(C34CC5CC(CC(C5)C3)C4)NC(=S)N2)cc1` (stereo not given) reads 1.23%; that for `COC(=O)CSc1nc(C)cc(C)c1C#N`, -8.05%; that for `COC(=O)CSc1nc(-c2cccs2)ccc1C#N`, -2.21%. As for `COC(=O)c1sc2ccccc2c1N`, the figure is 2.95%. Take `COC(=O)CSc1nc2cc(C)ccc2cc1C#N`: the inhibition was -2.11%.

Turning to `COC(=O)c1sc2cnccc2c1N`, the inhibition was -1.77%. The result for `COC(=O)CSc1[nH]c(=O)cc(C)c1C#N` reads -7.37%; that for `COc1cc(SC)ccc1C(=O)OCC(=O)NC1CC1`, 2.29%; that for `CCOC(=O)CSc1snnc1C`, -2.01%. The result for `CN(c1ccccc1)S(=O)(=O)c1cccc(Cl)c1Cl` reads -4.92%; that for `c1ccc(Oc2ccc(-c3ccnc4nc(N5CCN(c6ccccc6)CC5)nn34)cc2)cc1`, 20.8%.

Regarding `c1ccc(-c2ccnc3nc(N4CCN(c5ccccc5)CC4)nn23)cc1`, the inhibition was 6.16%. The result for `CNC(=S)NNC(=O)c1sccc1OCc1ccc(Cl)cc1Cl` reads -2.33%; that for `N#CC1CCN(c2ncccc2[N+](=O)[O-])CC1`, -9.15%; that for `COc1ccc(OC)c(-c2cc(C3CCN(c4ncccc4[N+](=O)[O-])CC3)[nH]n2)c1`, -8.76%. The result for `Cc1nnc(SCc2nc3ccccc3c(=O)n2-c2ccccc2Cl)n1N` reads 2.11%. The result for `Cc1cccc(C)c1NC(=O)c1c(C)nn(-c2ccccc2)c1Cl` reads -2.35%; that for `O=C(O)CSc1ccnc2cc(Cl)ccc12`, 3.22%. On to `CCN(CC)C(=O)Oc1ccnc2cc(Cl)ccc12`, for which the inhibition is 2.84%.

In the case of `O=C(COc1ccccc1Cl)Nc1ccc2c(c1)OCCO2`, the inhibition was 5.61%. The result for `COC(=O)c1ccccc1NC(=O)c1cc(C2CC2)on1` reads 4.32%; that for `CCc1ccccc1NC(=O)c1cc(C2CC2)on1`, 8.45%. Consider `COc1ccc(-c2csc(N3C(=O)C4C5c6ccccc6C(c6ccccc65)C4C3=O)n2)cc1` (stereo not given), for which the inhibition is 49%. As for `CCc1c(C#N)c(SCCC(=O)Nc2ccc(F)cc2)nc2c1C(=O)CC(C)(C)C2`, the figure is 6.22%; as for `O=C(NC1CC1)c1cc2c(F)cccc2s1`, -6.42%. As for `O=C(c1c(F)cccc1F)N1CCCC1`, the figure is -1.31%.

For the compound `COc1ccc(C(=O)OC(C(=O)c2ccc(C)cc2)c2ccccc2)cc1` (stereo not given), the inhibition was 9.22%.

Turning to `C/C(=N/NC(=O)c1cc(-c2ccc(Cl)s2)[nH]n1)c1ccco1`, the inhibition is 40.6%. With `CC1(C)CC(=O)C=C(c2cccc3c2oc2ccccc23)C1`, the inhibition is 8.8%.

On to `COC(=O)[C@@H]1C[C@H]1[C@@H](NS(=O)(=O)c1ccccc1)c1ccccc1`, for which the inhibition was -5.22%. For the compound `C/C(=N\N=C(/N)SC1CC(=O)N(c2ccccc2)C1=O)c1cccs1` (stereo not given), the inhibition is 3.4%. As for `C/C(=N\N=C(/N)SC1CC(=O)N(c2ccc(Cl)cc2)C1=O)c1cccs1` (stereo not given), the figure is 64.5%; as for `CC(O)/C=C/c1ccc2ccccc2n1` (stereo not given), 10.2%. As to `O=C(O)/C=C/c1ccc2ccccc2n1`, the inhibition is -1.78%. The result for `COC(=O)CNC(=O)COC(=O)/C=C/c1ccc2ccccc2n1` reads 61.8%; that for `CN(C(=O)COC(=O)/C=C/c1ccc2ccccc2n1)C1CCS(=O)(=O)C1` (stereo not given), 14.9%; that for `COc1cc(NC(=O)C2CC(=O)NC3=C2C(=O)CCC3)cc(OC)c1` (stereo not given), -7.6%. As for `CC(=O)O[C@]1(c2ccccc2)CCN(C)[C@H]2CCCC[C@@H]21`, the figure is -5.42%; as for `Cc1ccc(Cn2nnc3c(=O)n(CC(=O)c4ccccc4)cnc32)cc1`, 4.84%; as for `CC(=O)N1C(=O)N(C)C2C1N(C)C(=O)N2C(C)=O` (stereo not given), -8.79%. In the case of `C=CCOC(=O)C1=C(C)NC(=S)C(C#N)(CC=C)C1c1ccccc1Cl` (stereo not given), the inhibition is -0.05%. As for `Cc1ccc2c(C)nc(N/C(N)=N/S(=O)(=O)c3ccc([N+](=O)[O-])cc3)nc2c1`, the figure is 13%; as for `Cc1ccc(S(=O)(=O)/N=C(\N)Nc2nc(C)c3ccccc3n2)cc1`, 9.4%; as for `CCCOc1ccc(N2C(=O)CC(SC(=N)N3N=C(c4ccccc4)CC3c3ccccc3)C2=O)cc1` (stereo not given), 75.6%. `CCN(CC)S(=O)(=O)c1ccc(NC(=O)C(C)N(c2ccccc2)S(C)(=O)=O)cc1` (stereo not given): the inhibition is -1.18%.

For `COc1ccc(-c2nnc3ccc(SCC(=O)NCC4CCCO4)nn23)cc1` (stereo not given), the inhibition is -3.46%.

As to `Cc1cccc(-c2nsc(SCC(=O)Nc3cc(C)on3)n2)c1`, the inhibition was 70.6%.

As to `COc1ccc(-c2nnc(SCC(=O)NCC3CCCO3)n2C)cc1` (stereo not given), the inhibition was -4.37%.

Consider `CCc1ccc2nc(-c3cccc(C)c3)nc(SCC(=O)NCC3CCCO3)c2c1` (stereo not given), for which the inhibition was -13%.

Turning to `Cc1cc(NS(=O)(=O)c2ccccc2)n(-c2ccccc2)n1`, the inhibition was -2.44%. Turning to `CCC(=O)N1CCc2cc(S(=O)(=O)NCCC(=O)N3CCN(c4ccccn4)CC3)ccc21`, the inhibition is -5.78%. As for `COc1cc(/C=N/NC(=O)COc2ccccc2[N+](=O)[O-])ccc1OC(=O)c1ccco1`, the figure is 4.21%.

`Cn1ccnc1SCC(=O)Nc1ccc(Oc2ccccc2)cc1`: the inhibition is 3.6%. On to `CCCN1CCN(CCCNC(=O)C2CCN(c3nnc(-n4cccc4)s3)CC2)CC1`, for which the inhibition was -6.41%. As for `NC(=O)CSc1nc(-c2ccccc2Cl)ns1`, the figure is -12.5%. The result for `O=C(CSc1nc(-c2ccccc2Cl)ns1)NCc1ccco1` reads 24.3%.

For `COc1ccc(-n2c(C)cc(SC)c(C(C)=O)c2=S)cc1`, the inhibition is 1.47%. As for `CC(Sc1nncn1C)C(=O)Nc1ccc(Cl)cn1` (stereo not given), the figure is 4.99%; as for `CC(Sc1nnnn1-c1ccccc1)C(=O)Nc1ccc(Cl)cn1` (stereo not given), -7.65%; as for `Cc1nn(-c2ccc([N+](=O)[O-])cc2)c2c1C(c1cccc(Br)c1)N1C(=N2)C(=O)Nc2ccccc21` (stereo not given), 73%. The result for `Cc1nn(-c2ccccc2)c2c1C(c1ccc(Cl)cc1)N(c1ccccc1)C(=O)N2` (stereo not given) reads 63.4%; that for `COc1cccc(C2c3c(C)nn(-c4ccc([N+](=O)[O-])cc4)c3N=C3C(=O)Nc4ccccc4N32)c1` (stereo not given), 72.8%. Take `Cc1nn(-c2ccccc2)c2c1C(c1ccc([N+](=O)[O-])cc1)C(C#N)=C(N)O2` (stereo not given): the inhibition was -9.83%. As for `Cc1c(NC(=O)C(C)OC(=O)COc2cccc3c2OC(C)(C)C3)c(=O)n(-c2ccccc2)n1C` (stereo not given), the figure is 0.88%. As for `COCCNC(=O)COC(=O)c1ccc(OCC(=O)Nc2ccccc2OC)c(OC)c1`, the figure is 2.52%; as for `CCC1(C)CC(C(N)=S)CCO1` (stereo not given), 7.13%; as for `CCOC(=O)c1ccc(CSc2nnc(C)n2N)o1`, 1.16%.

Consider `NC(=O)C[C@H]1NC(=O)[C@H](CCC(=O)O)NC(=O)c2cc([N+](=O)[O-])cc(I)c2NCCC[C@@H](C(N)=O)NC1=O`, for which the inhibition was 3.24%. For `COc1ccc(Nc2ccnc3ccccc23)cc1`, the inhibition was 9.05%.

`Oc1ccc(Nc2ccnc3cc(Cl)ccc23)cc1`: the inhibition was -0.59%. As for `c1ccc2cc3c(NCCN4CCOCC4)ccnc3cc2c1`, the figure is 3.77%.

Take `c1ccc(CCNc2ncnc3ccccc23)cc1`: the inhibition is -6.97%. As for `Cc1c(C(=O)NCc2ccccc2Cl)oc2c1C(=O)CCC2`, the figure is -3.25%; as for `CCCCn1nc2cc(C(=O)NCc3cc(C(F)(F)F)cc(C(F)(F)F)c3)ccc2c1OC`, -4.51%. As for `O=C(NC1CCCCC1)c1ccc(Cn2cc(Cl)cn2)cc1`, the figure is 0.85%. As to `CCCSc1ccc(C(=O)Nc2ccc(F)cc2F)cn1`, the inhibition is 72.4%. The result for `CC(=O)Nc1ccc(NC(=O)c2ccc(Cl)nc2)cc1` reads 3.97%; that for `N=C1/C(=C/c2cccn2-c2cccc([N+](=O)[O-])c2)C(=O)N=C2SC=CN12`, -11.3%. As to `N=C1/C(=C/c2cccn2-c2ccc([N+](=O)[O-])cc2)C(=O)N=C2SC=CN12`, the inhibition is -5.89%. As for `Cc1ccc2cc(CN(CC3CCCO3)C(=O)C(C)C)c(=O)[nH]c2c1` (stereo not given), the figure is -3.77%.

In general, inhibition refers to the drop in the measured response relative to a control, in per cent.
